Assay results as given in PubChem BioAssay (Tox21).
Results filed as inconclusive are left out. Activity calls are given as the source filed them. Unless noted, calls follow the shape of the full dose curve.

Tests used:
[1] = qHTS assay to identify small molecule agonists of the sonic hedgehog signaling (Shh) pathway (AID 1259368);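 also: NIH/3T3-derived 3T3Gli1-Luc cells carrying a stable Gli1-driven firefly luciferase reporter; series mostly up to about 92 µM; nearly all actives have a fitted effect of over 15% in size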
Summary of the method: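 3T3Gli1-Luc (NIH/3T3 clone, stable Gli1-Luc); 4 hr pre-incubation, then cpd in DMSO 24 hr, 37 C/5% CO2; luciferase reagent 30 min RT; luminescence.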

[2] = qHTS assay to identify small molecule antagonists of the sonic hedgehog signaling (Shh) pathway (AID 1259369); also: nearly all actives have a fitted effect of over 45% in size
Summary of the method: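 3T3Gli1-Luc, conditioned-medium-stimulated, 24hr cpd, 37C/5% CO2; Gli1-driven firefly Luc luminescence after 30min RT with luciferase reagent. Cells plated 4hr before cpd.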

[3] = target: Estrogen receptor beta (Homo sapiens) (UniProt Q92731); assay: qHTS assay to identify small molecule agonists of the estrogen receptor beta (ER-beta) signaling pathway (AID 1259377; active = well fitted activation curve with a large enough effect in the signal ratio in the repeat runs, not every such curve was filed as active; the % refers to the signal ratio)
Chain of Estrogen receptor beta (Homo sapiens) (Q92731 whole entry, looked up): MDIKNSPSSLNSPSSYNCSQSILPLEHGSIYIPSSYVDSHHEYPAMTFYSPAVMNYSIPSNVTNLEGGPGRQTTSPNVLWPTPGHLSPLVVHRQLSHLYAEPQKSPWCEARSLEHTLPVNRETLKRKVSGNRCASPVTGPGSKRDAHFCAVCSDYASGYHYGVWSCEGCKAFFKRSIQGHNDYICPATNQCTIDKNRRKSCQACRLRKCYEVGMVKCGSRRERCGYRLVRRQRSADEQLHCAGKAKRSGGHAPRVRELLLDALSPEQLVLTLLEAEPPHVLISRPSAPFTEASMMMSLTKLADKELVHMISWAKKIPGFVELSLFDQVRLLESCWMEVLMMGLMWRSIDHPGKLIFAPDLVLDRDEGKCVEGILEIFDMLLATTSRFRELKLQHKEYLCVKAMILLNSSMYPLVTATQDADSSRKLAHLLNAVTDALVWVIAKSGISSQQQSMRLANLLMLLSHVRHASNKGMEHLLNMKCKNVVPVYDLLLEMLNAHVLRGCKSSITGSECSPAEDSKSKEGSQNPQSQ
Summary of the method: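 A UAS-controlled beta-lactamase reporter in ER-beta-UAS-bla HEK293T cells reports receptor activation. Compounds act for 16 hr at 37C in 2% charcoal-stripped serum, and a FRET substrate is read by fluorescence after 2 hours.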

[4] = target: Estrogen receptor beta (Homo sapiens) (UniProt Q92731); assay: qHTS assay to identify small molecule antagonists of the estrogen receptor beta (ER-beta) signaling pathway (AID 1259378; active = well fitted inhibition curve with a large enough effect in the signal ratio in the repeat runs, not every such curve was filed as active; the % refers to the signal ratio)
Summary of the method: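 ER-beta-UAS-bla HEK293T (GripTite) cells in 2% charcoal-stripped FBS medium were preincubated 6 hr at 37C, dosed with compound, then stimulated with 1 nM E2 (final) for 16 hr; beta-lactamase reporter read by B/G FRET fluorescence after 2 hr substrate loading.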

[5] = qHTS assay to identify small molecule agonists of the androgen receptor (AR) signaling pathway in the presence of an antagonist - cell viability counter screen (AID 1259379; active = well fitted curve in the direction sought with a large enough effect in the repeat runs; an effect the other way counts as inactive or inconclusive;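 also: MDA-kb2 human breast cancer cells carrying an MMTV luciferase reporter; series mostly up to about 92 µM; nearly all actives have a fitted effect of over 25% in size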)
Summary of the method: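 Cells: MDA-kb2 (MMTV-luc, AR and GR elements), 3,000/well, 5 hr settle. Added: nilutamide 3.0uM final, then compounds (15 conc.). Incubation: 16 hr, 37C, no CO2. Read-out: CellTiter-Fluor, 1 hr, fluorescence.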

[6] = qHTS assay to identify small molecule agonists of the estrogen receptor beta (ER-beta) signaling pathway - cell viability counter screen (AID 1259380; active = well fitted curve in the direction sought with a large enough effect in the repeat runs; an effect the other way counts as inactive or inconclusive; also: nearly all actives have a fitted effect of over 30% in size)
Summary of the method: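 HEK293T ER-beta-UAS-bla; 2% CS-FBS; 6 hr pre-plate, 16 hr cpd at 37C/5% CO2; LiveBLAzer read first, then CellTiter-Glo 30 min RT, luminescence.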

[7] = target: Androgen receptor (Homo sapiens) (UniProt P10275); assay: qHTS assay to identify small molecule agonists of the androgen receptor (AR) signaling pathway in the presence of an antagonist (AID 1259381); also: nearly all actives have a fitted effect of over 15% in size; also: potency is read from the fitted curve at half-maximal effect
Chain of Androgen receptor (Homo sapiens) (P10275 whole entry, looked up): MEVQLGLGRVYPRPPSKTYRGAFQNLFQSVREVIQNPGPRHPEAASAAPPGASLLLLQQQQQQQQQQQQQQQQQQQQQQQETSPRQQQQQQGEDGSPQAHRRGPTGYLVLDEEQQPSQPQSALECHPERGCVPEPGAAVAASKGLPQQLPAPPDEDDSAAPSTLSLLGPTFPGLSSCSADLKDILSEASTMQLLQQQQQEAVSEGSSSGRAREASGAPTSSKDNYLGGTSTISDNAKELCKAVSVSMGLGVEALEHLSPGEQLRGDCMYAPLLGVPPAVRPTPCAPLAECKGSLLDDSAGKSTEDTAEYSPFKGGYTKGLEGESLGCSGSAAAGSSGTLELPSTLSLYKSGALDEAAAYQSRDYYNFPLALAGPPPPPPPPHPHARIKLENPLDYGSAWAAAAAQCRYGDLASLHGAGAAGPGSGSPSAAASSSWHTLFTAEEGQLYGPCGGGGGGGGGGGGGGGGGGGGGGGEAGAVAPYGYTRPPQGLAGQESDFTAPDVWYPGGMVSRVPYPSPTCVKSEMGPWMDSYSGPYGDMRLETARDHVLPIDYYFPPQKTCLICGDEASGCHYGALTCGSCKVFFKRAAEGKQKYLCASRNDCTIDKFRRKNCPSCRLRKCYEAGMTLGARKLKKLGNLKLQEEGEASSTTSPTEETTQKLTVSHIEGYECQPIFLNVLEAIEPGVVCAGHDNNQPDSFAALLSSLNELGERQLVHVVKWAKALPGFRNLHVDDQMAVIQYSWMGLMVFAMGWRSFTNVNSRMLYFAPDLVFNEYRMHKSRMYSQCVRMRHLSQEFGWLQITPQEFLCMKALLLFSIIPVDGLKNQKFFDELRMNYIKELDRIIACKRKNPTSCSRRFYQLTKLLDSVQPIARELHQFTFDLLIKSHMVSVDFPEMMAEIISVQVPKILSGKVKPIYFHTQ
Summary of the method: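 MDA-kb2 cells, 3,000/well, rested 5hr at 37C/0% CO2 → nilutamide 3.0uM final or buffer → compounds, 15 conc. → 16hr at 37C → ONE-Glo, 30min RT → luminescence.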

[8] = qHTS assay to identify small molecule antagonists of the estrogen receptor beta (ER-beta) signaling pathway - cell viability counter screen (AID 1259382; active = well fitted curve in the direction sought with a large enough effect in the repeat runs; an effect the other way counts as inactive or inconclusive; also: series mostly up to about 92 µM; nearly all actives have a fitted effect of over 55% in size)
Summary of the method: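 Cells: ER-beta-UAS-bla HEK293T, 2,000/well, 2% CS-FBS, 6 hr settle. Cpd + E2 (1nM final), 16 hr, 37C/5% CO2. Bla FRET substrate 2 hr RT, then CellTiter-Glo 30 min RT, luminescence.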

[9] = target: Estrogen receptor (Homo sapiens) (UniProt P03372); assay: qHTS assay to identify small molecule agonists of the estrogen receptor alpha (ER-alpha) signaling pathway in the presence of an antagonist (AID 1259383); also: top concentration of the series differs between compounds; nearly all actives have a fitted effect of over 15% in size
Chain of Estrogen receptor (Homo sapiens) (P03372 whole entry, looked up): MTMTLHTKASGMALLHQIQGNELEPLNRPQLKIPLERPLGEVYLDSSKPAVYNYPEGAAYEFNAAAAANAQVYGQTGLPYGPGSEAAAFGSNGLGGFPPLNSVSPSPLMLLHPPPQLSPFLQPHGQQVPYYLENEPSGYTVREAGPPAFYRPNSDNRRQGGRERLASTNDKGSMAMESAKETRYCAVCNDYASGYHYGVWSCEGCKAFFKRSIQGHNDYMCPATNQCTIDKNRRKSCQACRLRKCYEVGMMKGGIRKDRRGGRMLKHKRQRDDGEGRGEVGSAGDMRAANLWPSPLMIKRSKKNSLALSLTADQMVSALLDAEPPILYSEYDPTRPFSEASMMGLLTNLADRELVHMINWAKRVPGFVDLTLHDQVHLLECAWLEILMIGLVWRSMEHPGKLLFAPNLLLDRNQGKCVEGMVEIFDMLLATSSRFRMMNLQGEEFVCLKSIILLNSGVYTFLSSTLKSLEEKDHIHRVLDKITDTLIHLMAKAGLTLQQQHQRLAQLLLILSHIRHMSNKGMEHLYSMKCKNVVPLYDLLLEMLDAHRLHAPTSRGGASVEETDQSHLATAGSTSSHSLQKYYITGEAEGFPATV
Summary of the method: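 VM7Luc4E2, endog. ER-alpha + 4×ERE-luc; charcoal-stripped FBS, phenol red-free, 5 d; 24hr plating; +10.0nM ICI-182,780 (final); cpds 15 conc, 22hr, 37C/5% CO2; ONE-Glo luminescence.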

[10] = qHTS assay to identify small molecule agonists or antagonists of the thyroid stimulating hormone receptor (TSHR) signaling pathway - wild type cell line counter screen (AID 1259384)
Summary of the method: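 Wild-type HEK293 cells were plated 18 h at 37 C/5% CO2, pin-dosed with compound plus Ro20-1724 medium, held 30 min at room temperature, then given cAMP-d2 and anti-cAMP-cryptate; fluorescence was read after 1 h. Fifteen concentrations, triplicate.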

[11] = target: Progesterone receptor (Homo sapiens) (UniProt P06401); assay: qHTS assay to identify small molecule antagonists of the progesterone receptor (PR) signaling pathway (AID 1346795; active = well fitted inhibition curve with a large enough effect in the signal ratio in the repeat runs, not every such curve was filed as active; the % refers to the signal ratio)
Chain of Progesterone receptor (Homo sapiens) (P06401 whole entry, looked up): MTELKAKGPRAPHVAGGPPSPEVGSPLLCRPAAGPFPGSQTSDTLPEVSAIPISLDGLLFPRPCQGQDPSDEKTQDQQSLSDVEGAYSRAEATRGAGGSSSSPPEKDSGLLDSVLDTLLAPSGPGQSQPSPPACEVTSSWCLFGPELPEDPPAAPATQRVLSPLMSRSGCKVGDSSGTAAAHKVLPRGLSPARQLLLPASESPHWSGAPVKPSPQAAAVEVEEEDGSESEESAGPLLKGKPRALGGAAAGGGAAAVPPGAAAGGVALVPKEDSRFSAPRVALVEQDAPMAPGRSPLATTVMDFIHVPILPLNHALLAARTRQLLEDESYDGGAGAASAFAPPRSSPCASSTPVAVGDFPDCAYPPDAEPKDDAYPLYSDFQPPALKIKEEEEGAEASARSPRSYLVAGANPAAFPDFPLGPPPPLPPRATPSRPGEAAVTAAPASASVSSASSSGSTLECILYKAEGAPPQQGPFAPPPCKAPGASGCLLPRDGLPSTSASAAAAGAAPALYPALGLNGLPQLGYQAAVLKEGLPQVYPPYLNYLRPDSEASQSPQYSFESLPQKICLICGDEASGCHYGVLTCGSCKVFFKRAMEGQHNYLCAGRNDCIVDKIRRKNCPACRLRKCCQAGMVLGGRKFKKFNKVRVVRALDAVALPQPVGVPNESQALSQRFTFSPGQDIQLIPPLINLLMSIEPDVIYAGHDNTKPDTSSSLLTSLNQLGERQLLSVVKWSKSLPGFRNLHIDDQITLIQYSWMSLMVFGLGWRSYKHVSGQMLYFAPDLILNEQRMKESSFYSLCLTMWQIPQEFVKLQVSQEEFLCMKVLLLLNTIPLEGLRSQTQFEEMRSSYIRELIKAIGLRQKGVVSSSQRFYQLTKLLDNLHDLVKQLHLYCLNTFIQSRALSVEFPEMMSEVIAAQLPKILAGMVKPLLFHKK
Summary of the method: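 HEK293T PR-UAS-bla reporter cells in charcoal-stripped serum (2%) received compound after a 6 hr settling period, followed by R5020 agonist at 1 nM final; 16 hr incubation preceded the FRET substrate step and fluorescence measurement.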

[12] = qHTS assay to identify small molecule antagonists of the progesterone receptor (PR) signaling pathway - cell viability counter screen (AID 1346798; active = well fitted curve in the direction sought with a large enough effect in the repeat runs; an effect the other way counts as inactive or inconclusive; also: series mostly up to about 92 µM; nearly all actives have a fitted effect of over 50% in size)
Summary of the method: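 Same-well multiplex: after 16 hr at 37C with compound and R5020 stimulation, HEK293T cells carrying a UAS-bla reporter received LiveBLAzer substrate (2 hr RT), then CellTiter-Glo (30 min RT) for luminescent viability.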

[13] = qHTS assay to identify small molecule agonists of the progesterone receptor (PR) signaling pathway - cell viability counter screen (AID 1346799); also: nearly all actives have a fitted effect of over 45% in size
Summary of the method: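 Counter screen for cytotoxicity: compound-treated PR-UAS-bla HEK293T cells (16 hr, 37C, 5% CO2) were assayed with CellTiter-Glo, luminescence measured after 30 min at room temperature.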

[14] = qHTS assay to identify small molecule antagonists of the TGF-beta/Smad signaling pathway - cell viability counter screen (AID 1346824; active = well fitted curve in the direction sought with a large enough effect in the repeat runs; an effect the other way counts as inactive or inconclusive; also: nearly all actives have a fitted effect of over 50% in size)
Summary of the method: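 SBE-bla HEK 293T cells were plated overnight at 37 C, then given compounds in DMSO plus TGF-beta1 (added as 0.25 ng/mL solution) for 5 hr. After the bla read, CellTiter-Glo was added to the same wells and luminescence read after 30 min at room temperature.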

[15] = qHTS assay to identify small molecule agonists of the TGF-beta/Smad signaling pathway (AID 1346859; active = well fitted activation curve with a large enough effect in the signal ratio in the repeat runs, not every such curve was filed as active; the % refers to the signal ratio; also: series mostly up to about 77 µM)
Summary of the method: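 Smad-responsive beta-lactamase reporter cells (HEK 293T) received compounds from DMSO stocks after overnight attachment, were incubated 5 hr, then treated 2 hr with FRET substrate before dual-emission fluorescence measurement (405 nm excitation).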

[16] = target: Thyrotropin receptor (Homo sapiens) (UniProt P16473); assay: qHTS assay to identify small molecule antagonists of the thyroid stimulating hormone receptor (TSHR) signaling pathway (AID 1259385); also: nearly all actives have a fitted effect of over 20% in size; also: potency is read from the fitted curve at half-maximal effect
Chain of Thyrotropin receptor (Homo sapiens) (P16473 whole entry, looked up): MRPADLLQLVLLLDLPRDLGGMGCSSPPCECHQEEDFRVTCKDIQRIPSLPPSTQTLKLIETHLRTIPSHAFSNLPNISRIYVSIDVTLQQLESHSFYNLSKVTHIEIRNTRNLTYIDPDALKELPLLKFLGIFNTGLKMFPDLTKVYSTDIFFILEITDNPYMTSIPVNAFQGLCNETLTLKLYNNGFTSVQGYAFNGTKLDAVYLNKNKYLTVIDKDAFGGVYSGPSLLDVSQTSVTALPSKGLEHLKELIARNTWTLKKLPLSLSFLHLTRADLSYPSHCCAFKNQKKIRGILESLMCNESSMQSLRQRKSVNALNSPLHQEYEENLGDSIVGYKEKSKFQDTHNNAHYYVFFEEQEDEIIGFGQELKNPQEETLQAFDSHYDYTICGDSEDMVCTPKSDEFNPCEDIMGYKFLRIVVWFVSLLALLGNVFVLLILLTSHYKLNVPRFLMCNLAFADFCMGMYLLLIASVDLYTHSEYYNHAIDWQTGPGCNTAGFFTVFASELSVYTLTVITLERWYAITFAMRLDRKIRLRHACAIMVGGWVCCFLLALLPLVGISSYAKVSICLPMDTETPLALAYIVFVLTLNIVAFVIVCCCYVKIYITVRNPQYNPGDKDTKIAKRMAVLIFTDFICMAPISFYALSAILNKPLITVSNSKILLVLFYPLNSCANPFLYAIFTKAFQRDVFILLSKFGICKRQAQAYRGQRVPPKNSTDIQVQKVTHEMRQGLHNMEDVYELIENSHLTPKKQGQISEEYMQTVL
Summary of the method: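 TSHR-HEK293 cells were plated and held 18 h at 37C/5% CO2, then given compound plus Ro20-1724 and stimulated with TSH at 1.5 ng/mL final. After 30 min at room temperature, cAMP was detected with cAMP-d2/anti-cAMP-cryptate (1 h) by fluorescence.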

[17] = qHTS assay to identify small molecule agonists of the estrogen receptor alpha (ER-alpha) signaling pathway in the presence of an antagonist - cell viability counter screen (AID 1259386; active = well fitted curve in the direction sought with a large enough effect in the repeat runs; an effect the other way counts as inactive or inconclusive;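 also: series mostly up to about 92 µM; cells exposed to compounds for 22 h at 37 °C before the viability read; nearly all actives have a fitted effect of over 30% in size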)
Summary of the method: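 VM7Luc4E2, stripped-serum pre-culture 5 d; 24hr plating; +ICI-182,780 10.0nM final; cpds 15 conc, 22hr, 37C/5% CO2; CellTiter-Fluor added at 21hr, fluorescence 1hr later.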

[18] = target: Progesterone receptor (Homo sapiens) (UniProt P06401); assay: qHTS assay to identify small molecule agonists of the progesterone receptor (PR) signaling pathway (AID 1346784); also: nearly all actives have a fitted effect of over 30% in size
Summary of the method: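 Agonist mode, quantitative HTS format in a HEK 293T line expressing a UAS-controlled beta-lactamase reporter; 16 hr compound exposure at 37C in 2% charcoal-stripped FBS, then LiveBLAzer B/G FRET fluorescence.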

[19] = qHTS assay to identify small molecule agonists of the TGF-beta/Smad signaling pathway - cell viability counter screen (AID 1346829; active = well fitted curve in the direction sought with a large enough effect in the repeat runs; an effect the other way counts as inactive or inconclusive; also: top concentration of the series differs between compounds; nearly all actives have a fitted effect of over 45% in size)
Summary of the method: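 Luminescence from CellTiter-Glo, read after a 30 min room-temperature incubation, gives cell viability of SBE-bla HEK 293T cells treated 5 hr with compounds at 37 C.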

[20] = target: Thyrotropin-releasing hormone receptor (Homo sapiens) (UniProt P34981); assay: qHTS assay to identify small molecule antagonists of the thyrotropin-releasing hormone receptor (TRHR) signaling pathway (AID 1346877; active = well fitted inhibition curve with a large enough effect in the repeat runs, not every such curve was filed as active; also: series mostly up to about 51 µM)
Chain of Thyrotropin-releasing hormone receptor (Homo sapiens) (P34981 whole entry, looked up): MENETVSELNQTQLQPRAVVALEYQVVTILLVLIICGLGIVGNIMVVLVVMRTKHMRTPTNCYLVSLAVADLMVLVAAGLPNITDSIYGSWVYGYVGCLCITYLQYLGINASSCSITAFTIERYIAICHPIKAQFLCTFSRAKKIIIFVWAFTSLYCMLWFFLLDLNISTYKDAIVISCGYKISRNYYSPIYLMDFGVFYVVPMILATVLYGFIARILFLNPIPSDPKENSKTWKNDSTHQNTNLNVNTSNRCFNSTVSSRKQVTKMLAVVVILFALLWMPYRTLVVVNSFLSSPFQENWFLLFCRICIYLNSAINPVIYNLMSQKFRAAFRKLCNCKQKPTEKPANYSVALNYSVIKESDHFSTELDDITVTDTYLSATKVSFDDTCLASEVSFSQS
Summary of the method: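 Intracellular calcium fluorescence, read kinetically every second over 3 min, reports TRH-evoked signalling in HEK293 cells carrying TRHR. Test compounds were added 5 min ahead of a 1 nM TRH challenge.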
% is scaled to controls: 0 for no effect and ±100 for the full control effect.

CCCOC(=O)c1ccc(N)cc1
inactive: Potency [1] | Potency [2] | Potency [3] | Potency [4] | Potency [5] | Potency [6] | Potency [7] | Potency [8] | Potency [9] | outcome [10] | Potency [11] | Potency [12] | Potency [13] | outcome [14] | outcome [15]

CCCC(=O)O[C@]1(C(=O)COC(=O)CC)CC[C@H]2[C@@H]3CCC4=CC(=O)CC[C@]4(C)[C@H]3[C@@H](O)C[C@@]21C
inactive: activity change [1] -1.53% [at 18.9 µM, hits give high values] | activity change, negative = inhibition [2] -24.8% [at 19 µM] | activation [3] 6.24% [at 19 µM] | activity, negative = inhibition [4] 1.87% [at 19 µM] | activity change, negative = cytotoxicity [5] 0.279% [at 19 µM] | activity change, negative = cytotoxicity [6] 1.26% [at 19 µM] | activity change, negative = cytotoxicity [8] 2.67% [at 19 µM] | activation [9] 0.91% [at 19 µM] | cAMP activity change [10] 6.72% [at 18.9 µM] | activity change, negative = inhibition [16] -1.62% [at 19 µM] | activity change, negative = cytotoxicity [17] 2.18% [at 19 µM] | activation [18] 3.7% [at 19 µM] | activity change, negative = cytotoxicity [12] -3.5% [at 18.9 µM] | activity change, negative = cytotoxicity [13] 17.2% [at 19 µM] | viability change, negative = cytotoxic [14] -0.584% [at 15.8 µM] | activity change, negative = cytotoxicity [19] -0.518% [at 15.8 µM] | activation [15] 5.59% [at 15.8 µM] | activity, negative = inhibition [20] -1.85% [at 10.5 µM]
active: Potency [7] 0.184 µM

CCCCOC(=O)CCS
inactive: Potency [1] | Potency [2] | Potency [3] | Potency [4] | Potency [5] | Potency [6] | Potency [8] | Potency [9] | outcome [10] | Potency [18] | Potency [11] | Potency [13] | outcome [19] | outcome [15]

CCCCCCCCCCCCCCC[C@H](O)[C@@H](N)CO
active: Potency [16] 26.6 µM
inactive: Potency [1] | Potency [2] | Potency [3] | Potency [4] | Potency [5] | Potency [6] | Potency [7] | Potency [8] | Potency [9] | outcome [10] | Potency [18] | Potency [13] | outcome [14] | outcome [19] | outcome [15] | outcome [20]

CC(C)=CC=O
inactive: Potency [1] | Potency [2] | Potency [3] | Potency [4] | Potency [5] | Potency [6] | Potency [7] | Potency [9] | Potency [12] | Potency [13] | outcome [14] | outcome [19] | outcome [15]

O=S1OCCO1
inactive: Potency [1] | Potency [2] | Potency [3] | Potency [4] | Potency [5] | Potency [6] | Potency [8] | Potency [9] | outcome [10] | Potency [16] | Potency [18] | Potency [11] | Potency [12] | Potency [13] | outcome [14] | outcome [19] | outcome [15] | outcome [20]

CCCOCCOCCO
inactive: Potency [1] | Potency [2] | Potency [3] | Potency [4] | Potency [5] | Potency [6] | Potency [8] | Potency [9] | outcome [10] | Potency [16] | Potency [17] | Potency [18] | Potency [11] | Potency [12] | Potency [13] | outcome [14] | outcome [15]

CCOC(=O)/C=C/C(=O)O
inactive: Potency [1] | Potency [2] | Potency [3] | Potency [4] | Potency [5] | Potency [6] | Potency [7] | Potency [8] | Potency [9] | outcome [10] | Potency [16] | Potency [17] | Potency [18] | Potency [11] | Potency [13] | outcome [14] | outcome [15]
